# Out of some 39,000 compounds screened, about 1,500 (3.8%) were called active. Only a selection was taken, and actives are over-represented in it overall.
# Test system: HSkMC (human skeletal muscle cells)
# Assay: cytotoxicity call (relative viability < 0.9)
# Conditions: 10 µM
row,SMILES,cytotoxicity call
1,C[C@@H]1CCCCO[C@H](CN(C)C(=O)NC2CCCCC2)[C@@H](C)CN([C@@H](C)CO)C(=O)c2cc(NC(=O)Nc3ccc(C(F)(F)F)cc3)ccc2O1,inactive
2,C/C=C(/C)C(=O)O[C@@H]1[C@H](OC(C)=O)[C@]2(CO)[C@H](O)C[C@]3(C)C(=CC[C@H]4[C@@]5(C)CC[C@H](O[C@@H]6O[C@H](C(=O)O)[C@@H](O[C@@H]7O[C@H](CO)[C@@H](O)[C@H](O)[C@H]7O)[C@H](O)[C@H]6O[C@@H]6O[C@H](CO)[C@@H](O)[C@H](O)[C@H]6O)[C@](C)(CO)[C@@H]5CC[C@]43C)[C@@H]2CC1(C)C,inactive
3,C[C@@H]1CN([C@@H](C)CO)C(=O)c2cc(NC(=O)Nc3ccccc3)ccc2O[C@@H]1CN(C)Cc1ccc(Cl)c(Cl)c1,active
4,CC1(C)CN(C(=O)Cn2nccn2)C[C@]1(C)O,inactive
5,CCCCC(=O)OCC(=O)[C@]1(O)Cc2c(O)c3c(c(O)c2[C@@H](O[C@H]2C[C@H](NC(=O)C(F)(F)F)[C@H](O)[C@H](C)O2)C1)C(=O)c1c(OC)cccc1C3=O,active
6,C[C@@H]1CCCCO[C@@H](CN(C)Cc2ccc(Cl)c(Cl)c2)[C@@H](C)CN([C@@H](C)CO)C(=O)c2cc(NC(=O)NC3CCCCC3)ccc2O1,inactive
7,C[C@H]1CN([C@@H](C)CO)C(=O)c2ccccc2-c2ccccc2CO[C@H]1CN(C)Cc1ccc(Cl)c(Cl)c1,active
8,CCCC#Cc1cnc2c(c1)C(=O)N([C@H](C)CO)C[C@@H](C)[C@H](CN(C)S(=O)(=O)c1cccc(OC)c1)O2,inactive
9,C[C@H](CO)N1C[C@H](C)[C@H](CN(C)C(=O)NC2CCCCC2)OCCCC[C@H](C)Oc2ccc(NC(=O)Nc3ccc4c(c3)OCO4)cc2C1=O,inactive
10,Cc1ccc(S(=O)(=O)N(C)C[C@@H]2Oc3ncc(C#CC4(O)CCCC4)cc3C(=O)N([C@@H](C)CO)C[C@@H]2C)cc1,inactive
11,C[C@H](CO)N1C[C@H](C)[C@@H](CN(C)Cc2ccc(Cl)c(Cl)c2)OCCCC[C@H](C)Oc2ccc(NS(=O)(=O)c3ccc(Cl)cc3)cc2C1=O,inactive
12,COc1ccccc1C#Cc1ccc2c(c1)O[C@H](CN(C)Cc1cccnc1)[C@@H](C)CN([C@H](C)CO)S2(=O)=O,inactive
13,C[C@@H]1CCCCO[C@@H](CN(C)Cc2ccc(Cl)c(Cl)c2)[C@H](C)CN([C@H](C)CO)C(=O)c2cc(NS(=O)(=O)c3ccc(F)cc3)ccc2O1,active
14,C[C@@H]1CCCCO[C@@H](CN(C)S(=O)(=O)c2ccccc2)[C@H](C)CN([C@@H](C)CO)C(=O)c2cc(NC(=O)Nc3ccc(C(F)(F)F)cc3)ccc2O1,inactive
15,CC(C)NC(=O)Nc1ccc2c(c1)C(=O)N(C)[C@H]1CC[C@@H](CC(=O)NCc3ccc(F)cc3)O[C@@H]1CO2,inactive
16,Cc1cn(CCC#N)c2ccccc12,inactive
17,C[C@@H]1CCCCO[C@H](CN(C)Cc2ccc(C(F)(F)F)cc2)[C@@H](C)CN([C@@H](C)CO)C(=O)c2cc(NS(=O)(=O)c3ccc(F)cc3)ccc2O1,inactive
18,C[C@@H]1CN([C@@H](C)CO)C(=O)c2cc(NS(=O)(=O)c3cn(C)cn3)ccc2O[C@@H](C)CCCCO[C@H]1CN(C)C(=O)Nc1cccc2ccccc12,active
19,O=c1c(O)cc(C2Oc3cc(O)cc(O)c3CC2O)cc2c(C3Oc4cc(O)cc(O)c4CC3O)cc(O)c(O)c12 (stereo not given),inactive
20,Cc1ccc(S(=O)(=O)Nc2ccc3c(c2)C(=O)N([C@H](C)CO)C[C@H](C)[C@H](CN(C)Cc2ccc(Oc4ccccc4)cc2)O3)cc1,inactive
21,Cc1noc(C)c1S(=O)(=O)Nc1ccc2c(c1)C(=O)N([C@H](C)CO)C[C@H](C)[C@@H](CN(C)C(=O)NC(C)C)O2,inactive
22,C[C@H]1CN([C@@H](C)CO)C(=O)c2ccccc2-c2ccccc2CO[C@@H]1CN(C)Cc1ccccc1C(F)(F)F,active

row,SMILES,cytotoxicity call
1,COc1ccc2c(c1)n(CCN)c(=O)n2C(=O)[C@@H]1C[C@H](C)CC[C@H]1C(C)C,active
2,C[C@@H]1CNC[C@H](C)N1,inactive
3,C[C@H]1CN([C@@H](C)CO)C(=O)c2cccc(NS(=O)(=O)c3ccc(F)cc3)c2O[C@@H]1CN(C)C(=O)Nc1cccc2ccccc12,inactive
4,CC(C)NC(=O)Nc1ccc2c(c1)C(=O)N([C@@H](C)CO)C[C@@H](C)[C@@H](CN(C)C(=O)Nc1ccc(C(F)(F)F)cc1)OCCCC[C@@H](C)O2,inactive
5,C(=N\c1ccccc1)/c1ccc(Oc2ccccc2)cc1,inactive
6,CS(=O)(=O)Nc1ccc2c(c1)[C@@H]1C[C@H](CC(=O)NCc3ccc(-c4ccccc4)cc3)O[C@@H](CO)[C@@H]1O2,inactive
7,C[C@H](O)C#Cc1ccc2c(c1)O[C@H](CN(C)C(=O)Nc1ccccc1)[C@H](C)CN([C@H](C)CO)S2(=O)=O,inactive
8,O=C(O)CCN1CCCCCC1=O,inactive
9,CC(=O)[C@]1(O)Cc2c(O)c3c(c(O)c2[C@@H](O[C@@H]2C[C@@H](N)[C@H](O)[C@@H](C)O2)C1)C(=O)c1c(O)cccc1C3=O,active
10,COc1ccccc1C#Cc1ccc2c(c1)O[C@@H](CN(C)Cc1cncnc1)[C@H](C)CN([C@H](C)CO)S2(=O)=O,active
11,C[C@H]1CCCCO[C@H](CN(C)C(=O)C2CCCCC2)[C@@H](C)CN([C@@H](C)CO)C(=O)c2cc(NS(=O)(=O)c3ccc(Cl)cc3)ccc2O1,active
12,C[C@@H]1CCCCO[C@@H](CN(C)Cc2ccc(C(F)(F)F)cc2)[C@H](C)CN([C@H](C)CO)C(=O)c2cc(NC(=O)Nc3ccc4c(c3)OCO4)ccc2O1,active
13,COc1ccc(N2C(=O)C[C@@H](c3ccc(Br)cc3)[C@H]2C(=O)Nc2cccc3cccnc23)cc1,inactive
14,C[C@@H]1CCCCO[C@H](CN(C)C(=O)Cc2ccccc2)[C@H](C)CN([C@H](C)CO)C(=O)c2cc(NS(=O)(=O)c3cccs3)ccc2O1,inactive
15,Cc1ccc(S(=O)(=O)Nc2ccc3c(c2)C(=O)N([C@@H](C)CO)C[C@H](C)[C@H](CN(C)Cc2ccc(Cl)c(Cl)c2)O3)cc1,inactive
16,Cc1noc(C)c1NC(=O)Nc1ccc2c(c1)C(=O)N([C@@H](C)CO)C[C@H](C)[C@H](CN(C)C(=O)Nc1ccccc1)OCCCC[C@H](C)O2,inactive
17,C[C@@H]1CCCCO[C@H](CN(C)Cc2ccccc2)[C@H](C)CN([C@H](C)CO)C(=O)c2cc(NC(=O)Nc3ccc(C(F)(F)F)cc3)ccc2O1,active
18,C[C@@H]1CCCCO[C@@H](CN(C)CC2CCCCC2)[C@H](C)CN([C@H](C)CO)C(=O)c2cc(NC(=O)Nc3ccc(F)cc3)ccc2O1,inactive
19,Cc1noc(C)c1NC(=O)N(C)C[C@H]1OCCCC[C@@H](C)Oc2ccc(NS(=O)(=O)c3ccccc3)cc2C(=O)N([C@H](C)CO)C[C@H]1C,inactive
20,CN1CCCCC[C@@H]1C(=O)O,inactive
21,C[C@H](CO)N1C[C@H](C)[C@H](CN(C)S(C)(=O)=O)Oc2ccc(NC(=O)C3CCCCC3)cc2CC1=O,inactive
22,COc1ccc2cc(C(C)C(=O)O)ccc2c1 (stereo not given),inactive

row,SMILES,cytotoxicity call
1,COc1ccc(S(=O)(=O)Nc2ccc3c(c2)C(=O)N([C@@H](C)CO)C[C@H](C)[C@H](CN(C)Cc2ccc(Cl)c(Cl)c2)O3)cc1,inactive
2,C[C@@H]1CN([C@H](C)CO)C(=O)c2cccc(NC(=O)Nc3ccccc3)c2O[C@@H]1CN(C)S(C)(=O)=O,inactive
3,C[C@@H]1CN([C@@H](C)CO)C(=O)c2cc(NC(=O)c3ccccc3)ccc2O[C@@H](C)CCCCO[C@@H]1CN(C)C(=O)NC1CCCCC1,inactive
4,C[C@@H]1CN([C@H](C)CO)S(=O)(=O)c2ccc(-c3cccnc3)cc2O[C@H]1CN(C)C(=O)c1cccc(F)c1,inactive
5,COc1ccc(NC(=O)Nc2ccc3c(c2)[C@H]2C[C@H](CC(=O)NCc4ccncc4)O[C@H](CO)[C@H]2O3)cc1,inactive
6,C[C@@H]1CN([C@@H](C)CO)C(=O)c2cc(NS(=O)(=O)c3ccc(Cl)cc3)ccc2O[C@@H](C)CCCCO[C@H]1CN(C)S(=O)(=O)c1ccc(F)cc1,inactive
7,COc1ccc(NC(=O)Nc2ccc3c(c2)C(=O)N([C@H](C)CO)C[C@@H](C)[C@@H](CN(C)Cc2ccc(C(F)(F)F)cc2)OCCCC[C@H](C)O3)cc1,inactive
8,COc1ccc(S(=O)(=O)Nc2ccc3c(c2)C(=O)N([C@@H](C)CO)C[C@H](C)[C@@H](CN(C)S(=O)(=O)c2cccs2)O3)cc1,inactive
9,Cc1noc(C)c1S(=O)(=O)Nc1ccc2c(c1)C(=O)N([C@@H](C)CO)C[C@@H](C)[C@H](CN(C)C(=O)Nc1ccc(C(F)(F)F)cc1)OCCCC[C@H](C)O2,inactive
10,O=C(C[C@H]1C[C@@H]2c3cc(NC(=O)c4ccc5c(c4)OCO5)ccc3O[C@@H]2[C@H](CO)O1)NCc1ccc(Oc2ccccc2)cc1,inactive
11,C[C@H]1CN([C@@H](C)CO)C(=O)c2cccc(NC(=O)Nc3cccc4ccccc34)c2O[C@@H]1CN(C)C(=O)Nc1ccccc1,active
12,CC[C@@H](CO)NC(=O)c1ccc(N)cc1,inactive
13,c1ccc([C@@H]2Oc3ccccc3[C@@H]3Oc4ccccc4C[C@@H]23)cc1,inactive
14,COc1ccc([Si](C)(C)[C@@H]2[C@@H](CCO)O[C@]3(C(=O)N(Cc4ccc(N5C(=O)c6cccc7cccc5c67)cc4)c4ccccc43)[C@H]2C)cc1,inactive
15,O=C(C[C@H]1CC[C@H](NS(=O)(=O)c2ccccc2)[C@H](CO)O1)NCc1ccncn1,inactive
16,CC(C)C#Cc1ccc2c(c1)O[C@@H](CN(C)C(=O)Cc1ccccn1)[C@H](C)CN([C@H](C)CO)S2(=O)=O,inactive
17,C[C@@H]1CCCCO[C@@H](CN(C)Cc2ccc(C(F)(F)F)cc2)[C@@H](C)CN([C@H](C)CO)C(=O)c2cc(NS(=O)(=O)c3ccc(Cl)cc3)ccc2O1,inactive
18,C[C@@H]1CN([C@@H](C)CO)C(=O)c2cc(NS(=O)(=O)c3ccc(F)cc3)ccc2O[C@@H]1CN(C)Cc1ccc(-c2ccccc2)cc1,active
19,COc1cc2c(cc1OC)CN(C(=O)[C@H]1[C@@H]3C(=O)O[C@@H](c4ccccc4)[C@@H](c4ccccc4)N3[C@@H](c3ccc(O)cc3)[C@]13C(=O)Nc1ccccc13)CC2,inactive
20,C[C@H]1CN([C@@H](C)CO)C(=O)c2cccc(NS(C)(=O)=O)c2O[C@@H]1CN(C)S(=O)(=O)c1ccccc1,inactive
21,C[C@H]1CN([C@@H](C)CO)C(=O)c2cc(/C=C/c3ccccc3)cnc2O[C@@H]1CN(C)S(=O)(=O)c1cn(C)cn1,inactive

# Reference: the antibiotic and cytotoxicity screens of Wong et al. (2023)
